# Sampled rows, rich in hits. Any-hit rate of the full collection: about 19%.
# TGFb SMAD3 inh: TGF-b pathway inhibition; 1.2% of 410,000 active; HepG2 CAGA-GFP TGF-b/SMAD3 reporter, GFP fluorescence, 18 h; TGF-beta stimulated, 500 pg/mL final; Potency, µM (doses to about 46.1 µM), for inactives: at the highest dose activity, negative = inhibition, actives largely listed as inhibitors; note: potency is the fitted concentration of half-maximal effect; % is set by controls: 0 for no effect and ±100 for the full control effect; nearly all actives have a fitted effect of over 65% in size
#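 GFP signal (ex488/em500-530) from TGF-beta-stimulated HEPG2 CAGA-GFP cells, 500 pg/mL final, 18 h at 37 degrees C in DMEM plus 1% FBS, normalized to unstimulated and DMSO-stimulated controls.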
# TDP1 cell CPT: DT40-hTDP1 cell growth loss with CPT. chicken DT40 Tdp1-/-;hTDP1 cells + 20 nM CPT, ATP luminescence, 48 h. Potency, µM (titrated, usually from 46.2 µM), for the others: top-dose activity change, negative = growth inhibition, hits mostly inhibitors. 12% of 420,000 active. AID 686979; note: potency is the fitted concentration of half-maximal effect; % is set by controls: 0 for no effect and ±100 for the full control effect; nearly all actives have a fitted effect of over 55% in size
#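 Chicken DT40 Tdp1-/- cells stably complemented with human TDP1 were seeded at 400 cells/well in medium containing 20 nM camptothecin, exposed to pin-transferred compounds, and grown at 37 °C for at least 48 hr. Viability was read as ATP luminescence.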
# HepG2 tox: HepG2 cytotoxicity, counter-screen for TGF-b inhibitors; AID 588856; 0.76% of 410,000 active; Potency, µM (series often up to 46.1 µM), inactives show at the top dose activity change, negative = cytotoxicity, most hits filed as cytotoxic; HepG2 CAGA-GFP viability, ATP luminescence, 18 h; note: potency is the fitted concentration of half-maximal effect
#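 HepG2 CAGA-GFP cells (1000/well, DMEM with 1% FBS) received compound, then TGF-beta at 500 pg/mL final, and were incubated 18 hours at 37 degrees C. Viability was read by CellTiter-Glo luminescence. Media-only wells were set as complete cell-killing and DMSO as no toxicity.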
# TDP1 inh: blocks human tyrosyl-DNA phosphodiesterase 1; Potency, µM (top dose mostly 130 µM), without a hit: at the top dose activity change, negative = inhibition, actives largely listed as inhibitors; recombinant TDP1, AlphaScreen DNA substrate cleavage; Q9NUW8; 0.28% of 350,000 active; AID 485290; note: potency is the fitted concentration of half-maximal effect; % is set by controls: 0 for no effect and ±100 for the full control effect; nearly all actives have a fitted effect of over 40% in size
# Target sequence (Q9NUW8 whole entry, looked up): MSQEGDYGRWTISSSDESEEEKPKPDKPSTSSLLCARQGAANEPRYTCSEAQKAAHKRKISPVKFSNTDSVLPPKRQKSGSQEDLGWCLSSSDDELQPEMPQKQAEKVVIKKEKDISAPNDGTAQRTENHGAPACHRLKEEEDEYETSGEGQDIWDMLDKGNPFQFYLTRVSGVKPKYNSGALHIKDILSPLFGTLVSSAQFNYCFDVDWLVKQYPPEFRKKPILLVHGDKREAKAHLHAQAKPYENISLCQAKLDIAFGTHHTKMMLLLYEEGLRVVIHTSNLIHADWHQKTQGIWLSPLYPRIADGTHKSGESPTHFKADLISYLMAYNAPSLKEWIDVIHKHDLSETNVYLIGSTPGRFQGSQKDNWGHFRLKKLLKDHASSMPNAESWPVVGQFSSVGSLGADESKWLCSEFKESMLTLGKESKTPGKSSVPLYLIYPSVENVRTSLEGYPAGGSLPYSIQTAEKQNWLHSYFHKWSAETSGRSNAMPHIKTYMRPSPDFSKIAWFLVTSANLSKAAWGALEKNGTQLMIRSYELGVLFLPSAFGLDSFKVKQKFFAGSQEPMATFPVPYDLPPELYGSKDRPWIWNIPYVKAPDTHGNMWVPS
#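 E. coli-derived human Tdp1, 1 nM final. Cpd preinc 15 min RT; substrate 15 nM final, 5 min RT; AS bead mix 10 ug/ml final, 10 min RT. Signal loss = tyrosine-FITC cleavage. No-enzyme wells = max signal.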
# IL-1B inflam inh: blocks inflammasome-driven IL-1 beta release; THP-1 LPS/ATP IL-1B secretion, AlphaLISA, 16 h; hits give low values; activity change, % at 57.5 µM; 4.7% of 360,000 active; AID 743279; in the data active = activity change below about -50%; inconclusive = mostly about -30% to -49%; note: % is set by controls: 0 for no effect and ±100 for the full control effect
#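 THP-1 cells pretreated 1 hr with compounds (up to 57.5 uM final), then stimulated with LPS (250 ng/mL final) plus ATP (1.25 mM final); secreted IL-1B measured by AlphaLISA after 16 hr, decreased signal indicating inhibition.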
# TDP1 cell noCPT: qHTS for Inhibitors of human tyrosyl-DNA phosphodiesterase 1 (TDP1): qHTS in cells in absence of CPT. DT40 Tdp1-/- hTDP1 cells, no CPT, ATP luminescence, 48 h. Potency, µM (series often up to 46.2 µM), for inactives: top-dose activity change, negative = growth inhibition, usual class: inhibitors. 15% of 420,000 active; note: potency is the fitted concentration of half-maximal effect; % is set by controls: 0 for no effect and ±100 for the full control effect; nearly all actives have a fitted effect of over 55% in size
#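 Readout: luminescence from CellTiter-Glo after 30 min in the dark at RT. Cells: DT40 Tdp1-/- with stable hTDP1, 400/well. Exposure: compounds alone, ≥48 hr, 37 °C.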
# * hit, by the source's call; ? = inconclusive; . = no result given; [ ] = remark or other dose. Unless noted, calls come from the whole dose curve; as a rule, active = well fitted curve in the direction sought with a large enough effect; inconclusive = small, poorly fitted or top-dose-only effect, or another doubt; inactive = no such curve, though single readings can be large; an effect the other way counts as inactive or inconclusive.
SMILES,TGFb SMAD3 inh,TDP1 cell CPT,HepG2 tox,TDP1 inh,IL-1B inflam inh,TDP1 cell noCPT
O=C(NCc1ccccc1Cl)c1cc2c(s1)CS(=O)(=O)C2,2%,-15%,-8%,2%,?,-1%
Cc1ccc(O)c2ncccc12,.,?,.,9%,.,4.7µM*
Nc1c(C(=O)Nc2ccc(Br)cc2)sc2nc(-c3ccco3)ccc12,?,?,-72%,3%,8,15µM*
COc1ccc(NC(=O)CSc2ncc(-c3ccc(Cl)cc3)[nH]2)cc1OC,-3%,?,-31%,2%,.,15µM*
Cc1ccc(S(=O)(=O)/N=C2\C=C(NS(=O)(=O)c3ccccc3)C(=O)c3ccccc32)cc1,?,21µM*,-40%,.,49,26µM*
Cc1[nH][nH]c(=O)c1C(c1ccc(-c2cccc(C(=O)O)c2)o1)c1c(C)[nH][nH]c1=O,-3%,30%,2%,8.9µM*,6,-1%
Cc1ccccc1-c1nc(S(=O)(=O)c2ccccc2)c(N2CCCC2)o1,25%,?,4%,1%,1,?
CCCCCCCCCCCCC/C=C/[C@@H](O)[C@H](CO)NC(=O)CCCCC,.,.,.,14%,.,.
COc1ccc(-n2nnnc2SCC(=O)NC2CCS(=O)(=O)C2)cc1 (configuration not stated),20%,7%,0%,-1%,0,1%
NC(=S)NC(=O)/C=C/c1ccccc1,-17%,-10%,2%,5%,-96*,?
CCc1nc2c(OCc3ccc(OC(F)F)cc3)cccn2c1N(C)C(=O)c1cccs1,-13%,21µM*,-2%,.,-14,16µM*
CCC(C(=O)NC1CCCC1)N(C(=O)c1snc(C(N)=O)c1N)c1ccc(OC)cc1 (configuration not stated),-6%,?,1%,3%,23,13%
CCC(C)NC(=O)Cn1c(=O)n(-c2cc(OC)cc(OC)c2)c(=O)c2ccccc21 (configuration not stated),12%,0%,1%,0%,.,-11%
COc1ccccc1-c1nc2c(c(SCC(=O)Nc3ccc(C)c(C)c3)n1)Cc1c(CO)cnc(C)c1O2,-18%,16µM*,-20%,10%,.,9.2µM*
CCOc1ccc(CN2CCNC(=O)C2CC(=O)N(C)Cc2nonc2C)cc1 (configuration not stated),-2%,-2%,4%,3%,0,-2%
CC1(c2ccc(OCC#N)cc2)C=C(c2ccc(OCC#N)cc2)n2nc(C(F)(F)F)nc2N1 (configuration not stated),?,?,2%,6%,-86*,?
CC(C)C[C@@H](CC(=O)N[C@@H](CCC(=O)O)CC(=O)O)NC(=O)[C@@H]1CCCC[C@H]1NC(=O)C[C@H](CCCN)NC(=O)C[C@H](CO)NC(=O)[C@@H]1CCCC[C@H]1N,.,.,.,-1%,.,.
CCOC(=O)c1sc(-c2cccc(C(F)(F)F)c2)nc1O,1%,?,-4%,-3%,-5,21µM*
O=C(Nc1ccc2nn(-c3ccc(F)cc3)nc2c1)c1cccc2c(Cl)cccc12,6%,10µM*,2%,-2%,.,21µM*
Cc1ccc(NC(=O)CN2C(=O)NC3(CCCCC3)C2=O)cc1S(=O)(=O)N1CCOCC1,1%,-24%,10%,1%,25,?
COC[C@H]1CCCN1c1ccc2c(c1)O[C@H](COCc1ccccc1)CN([C@H](C)c1ccccc1)S2(=O)=O,.,?,.,.,49,18µM*
COc1ccc(S(=O)(=O)Cc2ccc(C(=O)NCc3ccccc3OC)o2)cc1,-19%,21µM*,-18%,12%,-8,-24%
CCOC(=O)c1ccc(NC(=S)Nc2ccc(Cl)cn2)cc1,-24%,?,-4%,-1%,0,-26%
Cc1cc2oc(=O)cc(CN3CCCCC3)c2cc1Cl,3%,?,-24%,.,16,?
COc1ccc(OC)c(S(=O)(=O)ON2C(=O)c3ccccc3C2=O)c1,?,2.3µM*,-27%,.,-13,1.5µM*
SMILES,TGFb SMAD3 inh,TDP1 cell CPT,HepG2 tox,TDP1 inh,IL-1B inflam inh,TDP1 cell noCPT
O=C(CSc1nc2ccccc2c(=O)n1-c1ccccc1)N1CCC1,29%,8%,9%,5%,5,0%
CC1CCCCN1CCCNC(=O)C1CCN(c2nc3ccccc3o2)CC1 (configuration not stated),-11%,3%,-12%,5%,-28,-18%
CC(C)(C)[C@@H]1C=C(C(=O)N2CCN(Cc3ccc4c(c3)OCO4)CC2)O[C@H](OCc2ccc(CO)cc2)C1,-1%,?,1%,5%,-17,16µM*
CC(C)=CCl,.,.,.,12%,.,.
CCCCn1cnc2c([nH]c3ccccc32)c1=O,1%,1%,-4%,4%,-11,-19%
CCOC(=O)c1c(-c2ccc(C)cc2)csc1NC(=O)CCN1CC(C)OC(C)C1 (configuration not stated),?,?,20µM*,-6%,-6,26µM*
COC(=O)[C@@H]1C[C@H]1[C@@H](NC(=O)c1cnccn1)c1ccccc1,.,.,.,5%,.,.
CCc1ccc(C(C)NC(=O)/C=C/c2ccc(Br)cc2)cc1 (configuration not stated),-26%,?,0%,2%,0,-14%

# High-throughput results (PubChem BioAssay)
